# Data reported in PubChem BioAssay (EPA / NIEHS).
# Records with an inconclusive call do not appear. Calls of active or inactive are those of the source. How the source made its calls: active means hit-call score of the fitted dose curve at least 0.9, where 1 is the maximum; inconclusive means response in the unintended direction; inactive means score below 0.9.
# Experiments:
# [1] = molecular target: Cellular tumor antigen p53 (Homo sapiens) (UniProt P04637); assay: TOX21_p53_BLA_p3_ratio: Tox21 HCT-116 p53 Agonism Beta-lactamase Assay, Ratio, Phase 3 (AID 2283596)
# Outline: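 Cells were seeded at 4000/well, rested 5 h at 37C, then dosed with DMSO compound solutions (217-fold dilution) for 16 h. CCF4-AM substrate was loaded for 2 h at room temperature, and the 460/530 nm emission ratio was fitted for gain of signal versus DMSO.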
# [2] = TOX21_p53_BLA_p4_viability: Viability Assessment in the Tox21 HCT-116 p53 Agonism Beta-lactamase Assay, Phase 4 (AID 2283597);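 further: hits lower the luminescence signal meaning cytotoxicity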
# Outline: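 ATP content by CellTiter-Glo luminescence, 30 min RT, read after the beta-lactamase ratio step. Cells: HCT116, 4000/well, compound added after 5 h, exposure 16 h at 37C. Signal loss = reduced viability.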
# [3] = molecular target: Cellular tumor antigen p53 (Homo sapiens) (UniProt P04637); assay: TOX21_p53_BLA_p5_ratio: Tox21 HCT-116 p53 Agonism Beta-lactamase Assay, Ratio, Phase 5 (AID 2283599)
# Outline: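 HCT-116 cells carrying a p53-inducible beta-lactamase reporter were seeded at 4000 cells/well and dosed after 5 h with compound in DMSO (217-fold dilution). After 16 h at 37C, CCF4-AM substrate was added for 2 h, and the 460/530 nm emission ratio was scored as gain-of-signal versus DMSO.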
# [4] = molecular target: Cellular tumor antigen p53 (Homo sapiens) (UniProt P04637); assay: TOX21_p53_BLA_p4_ratio: Tox21 HCT-116 p53 Agonism Beta-lactamase Assay, Ratio, Phase 4 (AID 2283601)
# Outline: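 HCT116 cells carrying an inducible beta-lactamase reporter were plated at 4000 cells/well, rested 5 h, then exposed to compounds in DMSO (217-fold dilution) for 16 h at 37C. CCF4-AM substrate was loaded 2 h at room temperature; 460/530 nm emission ratio scored gain-of-signal versus DMSO.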
# [5] = TOX21_p53_BLA_p5_viability: Viability Assessment in the Tox21 HCT-116 p53 Agonism Beta-lactamase Assay, Phase 5 (AID 2283600)
# Outline: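 ATP luminescence (CellTiter-Glo, 30 min, RT) served as the viability read-out, with loss of signal indicating cytotoxicity. Compounds in DMSO were pinned at a 217-fold dilution onto 4000 cells/well and incubated 16 h, 37C.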
# Cellular tumor antigen p53 (Homo sapiens), sequence (P04637 whole entry, looked up): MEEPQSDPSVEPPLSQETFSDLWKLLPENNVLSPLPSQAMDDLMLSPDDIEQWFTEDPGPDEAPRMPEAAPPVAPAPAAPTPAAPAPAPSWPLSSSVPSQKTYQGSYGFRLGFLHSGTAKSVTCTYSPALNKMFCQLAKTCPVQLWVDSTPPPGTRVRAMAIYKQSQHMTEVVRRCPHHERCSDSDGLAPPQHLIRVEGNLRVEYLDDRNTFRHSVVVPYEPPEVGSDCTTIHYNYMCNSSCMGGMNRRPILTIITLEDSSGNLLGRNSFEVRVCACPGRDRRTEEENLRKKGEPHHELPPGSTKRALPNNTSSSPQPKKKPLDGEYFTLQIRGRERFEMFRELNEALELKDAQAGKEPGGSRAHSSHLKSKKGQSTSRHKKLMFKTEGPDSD
smiles,measurement,setting,value
COc1ccccc1N=Nc1c(S(=O)(=O)O)cc2cc(S(=O)(=O)O)cc(NC(C)=O)c2c1O,outcome,[1],inactive
same,outcome,[2],inactive
same,outcome,[3],inactive
same,outcome,[4],inactive
CCCCCCCCc1ccc(S(=O)(=O)O)cc1,outcome,[1],inactive
same,AC50,[2],33.7 µM (active)
same,outcome,[3],inactive
same,outcome,[5],inactive
same,outcome,[4],inactive
CCCC[O][Al]([O]CCCC)[O]CCCC,outcome,[1],inactive
same,outcome,[2],inactive
same,outcome,[3],inactive
same,outcome,[4],inactive
O=C(CC(=O)c1ccccc1)c1ccccc1,outcome,[1],inactive
same,outcome,[2],inactive
same,outcome,[3],inactive
same,outcome,[5],inactive
same,outcome,[4],inactive
Nc1ccccc1[N+](=O)[O-],outcome,[1],inactive
same,outcome,[2],inactive
same,outcome,[3],inactive
same,outcome,[5],inactive
same,outcome,[4],inactive
CCc1cc(Cc2cc(CC)cc(C(C)(C)C)c2O)c(O)c(C(C)(C)C)c1,AC50,[1],32.6 µM (active)
same,AC50,[2],5.48 µM (active)
same,AC50,[3],29.3 µM (active)
same,AC50,[5],20.1 µM (active)
same,AC50,[4],10.8 µM (active)
OCc1cccc(Oc2ccccc2)c1,outcome,[1],inactive
same,outcome,[2],inactive
same,outcome,[3],inactive
same,outcome,[5],inactive
same,outcome,[4],inactive
Cc1cccc(Nc2ccccc2)c1,outcome,[1],inactive
same,outcome,[2],inactive
same,outcome,[3],inactive
same,outcome,[4],inactive
C=C(C#N)C(=O)OCC,outcome,[1],inactive
same,outcome,[2],inactive
same,outcome,[3],inactive
same,outcome,[5],inactive
same,outcome,[4],inactive
CCOC(=O)C(C#N)=C(c1ccccc1)c1ccccc1,outcome,[1],inactive
same,outcome,[2],inactive
same,outcome,[3],inactive
same,outcome,[5],inactive
same,outcome,[4],inactive
O=C(O)CCCCCCCCC(=O)O,outcome,[1],inactive
same,outcome,[2],inactive
same,outcome,[3],inactive
same,outcome,[5],inactive
same,outcome,[4],inactive
COC(=O)c1ccc(OC)cc1,outcome,[1],inactive
same,outcome,[2],inactive
same,outcome,[3],inactive
same,outcome,[4],inactive
Cc1cc(=O)oc2cc(N(C)C)ccc12,AC50,[1],50.6 µM (active)
same,outcome,[2],inactive
same,AC50,[3],47.9 µM (active)
same,AC50,[4],53.6 µM (active)
C=C(C)CNCC,outcome,[1],inactive
same,outcome,[2],inactive
same,outcome,[3],inactive
same,outcome,[4],inactive
COC(=O)Nc1ccc(Cl)c(Cl)c1,outcome,[1],inactive
same,outcome,[2],inactive
same,outcome,[3],inactive
same,outcome,[5],inactive
same,outcome,[4],inactive
O=C(O)c1ccc(O)cc1,outcome,[1],inactive
same,outcome,[2],inactive
same,outcome,[3],inactive
same,outcome,[4],inactive
CCc1cc(C(C)(C)C)c(O)c(C(C)(C)C)c1,outcome,[1],inactive
same,outcome,[2],inactive
same,outcome,[3],inactive
same,outcome,[5],inactive
same,outcome,[4],inactive
OCCOCCN1CCN(C2=Nc3ccccc3Sc3ccccc32)CC1,outcome,[1],inactive
same,outcome,[2],inactive
same,outcome,[3],inactive
same,outcome,[5],inactive
same,outcome,[4],inactive
